Source: PubChem BioAssay
Compounds with a hit are over-represented: about 0.37% of the library has one in this group of screens.
Rab7 wt GTP bind = dog Rab7 wildtype GTP binding, inhibitors and activators; GST-Rab7 beads, fluorescent GTP binding, flow cytometry; actives lie on both sides; untreated = 100%, excess cold GTP = 0%; GTP binding activity (percent of control), % at 10 µM; hit rate 0.055% among 190,000; AID 758;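 active = fluorescent GTP binding to Rab7 beads changed by at least 20 points from the 100% baseline, either direction, mostly lower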;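 also: median green fluorescence of bound Bodipy-FL-GTP per Rab7 bead population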
Rab2A wt mod = changes GTP binding to wildtype dog Rab2A, up or down | GTP binding activity, % at 10 µM | GST-Rab2 wt beads, Bodipy-GTP binding, flow cytometry | hit rate 0.19% among 190,000 | P61105;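 active = GTP binding activity at least 20 points away from 100%, either lowered or raised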
Rac1 mut GTP = human Rac1 activated mutant GTP binding change | P63000 | GST-Rac1 activated beads, fluorescent GTP binding, flow cytometry; actives lie on both sides; 100% means binding = to untreated wells | percent activity (GTP binding), % at 10 µM | hit rate 0.11% among 190,000 | AID 764;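 active = GTP binding at least 20 percentage points away from the 100% baseline, in either direction, so actives lie on both sides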
Cdc42 wt = human Cdc42 wildtype GTP binding change, either direction; percent activity (GTP binding), % at 10 µM; hit rate 0.2% among 190,000; GST-Cdc42 beads, Bodipy-GTP binding, flow cytometry; actives lie on both sides; P60953;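 active = percent activity GTP binding at least 20 points away from the 100% baseline, either down as inhibitor or up as activator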;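 also: median bead fluorescence of bound Bodipy-FL-GTP at 100 nM; below 100% means less GTP binding so inhibitor and above means activator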
Target sequence (P60953 whole entry, looked up): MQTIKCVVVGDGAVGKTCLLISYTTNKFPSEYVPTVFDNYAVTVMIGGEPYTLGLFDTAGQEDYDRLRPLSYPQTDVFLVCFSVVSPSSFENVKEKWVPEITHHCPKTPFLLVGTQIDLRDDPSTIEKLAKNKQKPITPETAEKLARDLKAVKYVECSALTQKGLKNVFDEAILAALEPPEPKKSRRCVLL
HRas wt GTP = human HRas wildtype GTP binding, change in either direction | GTP binding activity, % at 10 µM | hit rate 0.14% among 190,000 | P01112 | GST-Ras wt beads, Bodipy-FL-GTP binding, flow cytometry; actives lie on both sides;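 active = GTP binding activity at least 20% away from the 100% baseline, either lowered as inhibitor or raised as activator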
Target sequence (P01112 whole entry, looked up): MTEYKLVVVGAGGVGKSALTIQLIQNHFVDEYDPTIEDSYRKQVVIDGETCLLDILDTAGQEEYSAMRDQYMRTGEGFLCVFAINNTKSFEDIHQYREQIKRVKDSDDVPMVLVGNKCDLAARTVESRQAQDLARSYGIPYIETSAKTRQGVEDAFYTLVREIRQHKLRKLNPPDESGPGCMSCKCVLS
Rac1 wt GTP bind = alters GTP binding to wildtype human Rac1. GST-Rac1 beads, fluorescent GTP binding, flow cytometry; actives lie on both sides; 0 = cold GTP competed, 100 = untreated. GTP binding activity (% of control), % at 10 µM. AID 757. hit rate 0.27% among 190,000;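 active = GTP binding activity at least 20 points away from the 100% control level, either lower or higher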
Each line names hits and unclear results; the compound was inactive in the other large screens; [ ] = dose if it differs, or a comment.

Fc1cccc(Nc2ncnc3[nH]ncc23)c1	Rac1 wt GTP bind 79
N#Cc1c(-c2ccccc2Cl)cc(-c2ccccc2)[nH]c1=S	none
COc1ccc(/C=N/NC(=O)c2cccc([N+](=O)[O-])c2)cc1OC	none
O=C(O)c1cc(C(=O)O)cc(-c2ccc(/C=c3/sc4nc5ccccc5n4c3=O)o2)c1	Rab2A wt mod 79
O=C(NC1CCCC1)C1C2C=CC(C2)C1C(=O)N1CCOCC1 (stereo not given)	none
COc1ccccc1OCCn1cc(C#N)c2ccccc21	none
O=C(COc1ccccc1[N+](=O)[O-])Nc1cc(Cl)ccc1C(=O)O	Rac1 mut GTP 79.0
COc1cc(-c2cc(=O)c3c(O)cc(O)cc3o2)ccc1O	Rac1 wt GTP bind 78
C=CCn1c(O)c(N=NC(=O)c2ccccc2NS(=O)(=O)c2cccs2)c2ccccc21	none
O=C(CCCN1C(=O)/C(=C/c2ccccc2Cl)SC1=S)NNC(=O)c1ccccc1Cl	none
CC(C)NC(=S)N=Nc1c(O)[nH]c2ccc([N+](=O)[O-])cc12	Rab2A wt mod 68.0, Cdc42 wt 68.0, HRas wt GTP 72.0, Rac1 wt GTP bind 62.0
CCN=C1S/C(=C\c2cn(CC)c3ccccc23)C(=O)N1CC	none
COCCNC(=S)Nc1cc(OC)c(OC)cc1C#N	Rab2A wt mod 59, Cdc42 wt 60, HRas wt GTP 67, Rac1 wt GTP bind 57
O=C(Nc1ccccc1)C1=C(c2ccccc2)S(=O)(=O)CCS1(=O)=O	Cdc42 wt 77
Nc1c(S(=O)(=O)c2ccccc2)c2nc3ccccc3nc2n1/N=C/c1cccc(O)c1	Rab2A wt mod 70.0, Cdc42 wt 74.0, HRas wt GTP 73.0
CCOc1ccc2c(c1)c(N=Nc1cccc(C(=O)O)c1)c(O)n2C	none
CCSCc1nnc(SCC(=O)Nc2ccc(F)cc2)n1CC	none
CCC(OC(=O)c1cc2sccc2n1C)C(=O)NCc1ccco1 (stereo not given)	Rab7 wt GTP bind 22, Rab2A wt mod 36, Rac1 mut GTP 37, Cdc42 wt 40, HRas wt GTP 44, Rac1 wt GTP bind 37
O=C(NNC(=S)NCc1ccc(Cl)cc1)c1ccc(Br)o1	Rab2A wt mod 77, Cdc42 wt 78
O=c1[nH]c(=O)c2nnc(N/N=C\c3ccc(O)cc3)nc2[nH]1	Rab2A wt mod 59, Rac1 mut GTP 74, Cdc42 wt 60, HRas wt GTP 63, Rac1 wt GTP bind 54
O=C1c2ccccc2-c2onc3ccc(Oc4ccccc4)c1c23	Rab2A wt mod 79, Rac1 mut GTP 68, Cdc42 wt 78, Rac1 wt GTP bind 79
O=C(O)c1cn(CCOc2ccccc2Cl)c2ccccc12	Rac1 wt GTP bind 121[activator]
COc1ccc(C2C(C(C)=O)=C(O)C(=O)N2c2nccs2)c(OC)c1 (stereo not given)	none
CCn1nc(C(=O)OCC(=O)c2cc(C)n(Cc3cccs3)c2C)c2ccccc2c1=O	Rab2A wt mod 76, Rac1 mut GTP 74, Cdc42 wt 77, Rac1 wt GTP bind 78
CS(=O)(=O)Nc1ccc(Br)cc1C(=O)c1ccccc1	Cdc42 wt 69.0
COc1ccc(C(CC(=O)O)NC(=O)c2cc3cc(Br)ccc3oc2=O)cc1OC (stereo not given)	Rab2A wt mod 76, Rac1 mut GTP 76, Cdc42 wt 77
O=C(Nc1ccc(Cl)cc1Cl)N1CCN(c2ncccn2)CC1	none
C=CCNC(=O)c1cc2c(=O)n3cc(C)ccc3nc2nc1NCC1CCCO1 (stereo not given)	Rab7 wt GTP bind 65, Rab2A wt mod 78, HRas wt GTP 69
CC(=O)Nc1ccc(/C=N/NC(=O)CCN2CCN(c3ccccc3)CC2)cc1	Rab2A wt mod 75, Cdc42 wt 76, HRas wt GTP 79, Rac1 wt GTP bind 74
COc1ccccc1NC(=O)CN(c1ccc(C)cc1)S(=O)(=O)c1c(C)n[nH]c1C	none
COc1ccc(CCNC(=O)NC2CCCCC2)cc1OC	none
COc1cc(NC2c3ccccc3C(=O)N2c2ccc(C)cn2)cc(OC)c1OC (stereo not given)	none
COc1ccc(C(=O)NC(=S)Nc2ccc(Cc3ccncc3)cc2)cc1	none
N#CC(C#N)=C1C=CC=CN1/C(=C\c1ccccc1Cl)C(=O)c1ccccc1	Cdc42 wt 78
Cc1c(Br)c([N+](=O)[O-])nn1CC(=O)NCCc1c[nH]c2ccccc12	none
COc1ccc(NC(=O)Cn2cnc3c(nnn3-c3ccc(C)cc3)c2=O)cc1	none
COc1ccc(CCc2nnc(CCC(=O)NCc3ccc4ncccc4c3)o2)cc1	none
